Screening data deposited in PubChem by National Center for Advancing Translational Sciences (NCATS).
Only some compounds are listed: those with a hit (about 0.28% of all), similar ones and a draw of the others.
USP2a inh = USP2a (human) protease inhibition | O75604 | Potency, µM (doses to about 38.3 µM), for the others: top-dose activity change, negative = inhibition, hits mostly inhibitors | 0.01% of 330,000 active | USP2 core, Ub-CHOP2 coupled fluorogenic reporter, 485/531;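 also: potency is read from the fitted curve at half-maximal effect; plate controls were DMSO wells for no effect and full inhibition by NEM control for full effect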
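Cell-free coupled assay: 10nM USP2 core preincubated 30min RT with compound in Tris-HCl pH 8.0/CaCl2/CHAPS buffer, then 25nM Ub-CHOP2 and 25nM reporter substrate; fluorescence (Ex 485/Em 531) read after 60min RT, normalized to NEM inhibition, concentration-response curves fitted.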
Pin1 inh = human Pin1 inhibition | Pin1 FP peptide displacement, HiFluor488, 10 min | Potency, µM (top dose mostly 115 µM), for the others: top-dose activity, negative = inhibition, most hits filed as inhibitors | 0.009% of 390,000 active | AID 504891; active = well fitted inhibition curve with a large enough effect in the polarisation, with a control signal flat, not every such curve was filed as active; inconclusive = small, poorly fitted or top-dose-only effect, or effect the other way, or a change in a side signal; inactive = no such curve, though single readings can be large or run the other way; the % refers to the polarisation; also: potency is read from the fitted curve at half-maximal effect
Target sequence (Q13526 whole entry, looked up): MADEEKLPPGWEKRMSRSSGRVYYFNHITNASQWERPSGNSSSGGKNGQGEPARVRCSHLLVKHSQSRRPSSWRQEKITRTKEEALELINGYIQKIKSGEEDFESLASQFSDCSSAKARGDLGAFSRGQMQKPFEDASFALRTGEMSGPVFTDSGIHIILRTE
PI4K2A inh = PI4K2A (human) kinase inhibition | Q9BTU6 | purified PI4K2A, ADP-Glo luminescence, 1 h; active compounds read low | activity change, negative = inhibition, % at 76.9 µM | 0.13% of 420,000 active; in the data active = activity change below about -50%; inconclusive = mostly about -30% to -49%;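 also: -100% = wells without enzyme as full effect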
Target sequence (Q9BTU6 whole entry, looked up): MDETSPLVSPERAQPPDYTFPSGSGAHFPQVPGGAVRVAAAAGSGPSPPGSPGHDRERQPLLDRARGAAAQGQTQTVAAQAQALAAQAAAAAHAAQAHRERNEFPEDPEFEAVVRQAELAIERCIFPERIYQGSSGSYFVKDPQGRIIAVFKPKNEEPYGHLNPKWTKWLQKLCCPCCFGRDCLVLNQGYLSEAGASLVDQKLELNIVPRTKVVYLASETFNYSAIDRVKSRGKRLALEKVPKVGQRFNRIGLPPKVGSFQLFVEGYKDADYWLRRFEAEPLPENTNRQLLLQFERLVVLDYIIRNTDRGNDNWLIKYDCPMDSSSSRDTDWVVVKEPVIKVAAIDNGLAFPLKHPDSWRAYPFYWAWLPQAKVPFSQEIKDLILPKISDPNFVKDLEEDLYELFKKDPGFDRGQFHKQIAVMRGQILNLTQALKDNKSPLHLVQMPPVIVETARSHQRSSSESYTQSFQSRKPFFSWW
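PI4K2A activity was measured by ADP-Glo luminescence: enzyme (4 ug/mL stock) and phosphatidylinositol (1.2 mM stock) in Tris pH 7.5/MgCl2/EGTA/Triton X-100 buffer were reacted with ATP (300 microM stock) for one hour at ambient temperature.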
Tb PFK inh = blocks T. brucei phosphofructokinase; O15648; T. brucei PFK, ADP-Glo luminescence; Potency, µM (series often up to 57.5 µM), for the others: at the top dose activity, negative = inhibition, hits mostly inhibitors; 0.17% of 330,000 active; AID 485367;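 also: potency is read from the fitted curve at half-maximal effect; 0% = uninhibited 1x PFK enzyme wells and -100% = no-enzyme wells; nearly all actives have a fitted effect of over 60% in size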
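ADP-Glo luminescence quantified ADP after 45 min at room temperature, with 1.25 nM T. brucei PFK, 0.1 mM ATP and 0.5 mM fructose-6-phosphate in pH 8.0 TEA buffer. qHTS titrations up to 57 µM; curves classified by quality.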
PGK inhibitor = inhibitors of T. brucei phosphoglycerate kinase. 0.043% of 380,000 active. AID 602233. Potency, µM (top dose mostly 57.5 µM), inactives show at the highest dose activity change, negative = inhibition, actives largely listed as inhibitors. PGK/GAPDH coupled, Kinase-Glo luminescence, 60 min; also: potency is read from the fitted curve at half-maximal effect; nearly all actives have a fitted effect of over 60% in size
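Recombinant glycosomal PGK reaction used 1,3-bisphosphoglycerate generated in-well by GAPDH (100nM final) in 100mM TEA pH 7.6, 5mM MgCl2, 0.01% Tween-20. After 60 minutes at room temperature, ATP was read by Kinase-Glo Plus luminescence end-point.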
* marks the source's active call; other numbers are inactive results; i = inactive; ? = inconclusive; . = no result shown; ! = not active in a repeat; [ ] = dose if it differs, or a comment. Unless noted, calls follow the shape of the dose curve; as a rule, active = well fitted curve in the direction sought with a large enough effect; inconclusive = small, poorly fitted or top-dose-only effect, or another doubt; inactive = no such curve, though single readings can be large; an effect the other way counts as inactive or inconclusive. Unless noted, % is scaled to controls: 0 for no effect and ±100 for the full control effect.

SMILES | USP2a inh | Pin1 inh | PI4K2A inh | Tb PFK inh | PGK inhibitor
O=C(O)C(c1ccccc1)N1C(=O)/C(=C\c2ccc(-c3ccccc3Cl)o2)SC1=S (stereo unspecified) | ? | ? | 2.5 | -23.4% | 11.2µM*
CCCCN(CCCC)CCCNC(=O)C1CC(c2cc(C(F)(F)F)cc(C(F)(F)F)c2)=NO1 (stereo unspecified) | . | 1.0% | -66.3* | . | -8.5%
COc1ccc(NC(=O)N2CCCc3ccccc32)cc1 | -5.0% | 0.6% | 5.5 | -4.3% | 0.1%
COc1cccc(C2c3c(ncn(CCCN4CCOCC4)c3=N)Oc3ccc4ccccc4c32)c1 (stereo unspecified) | . | 17.2% | . | . | .
Cc1oc(-c2ccc3c(c2)OCCO3)cc1C(=O)O | -10.3% | 1.4% | -74.6* | -13.7% | ?
CC(=O)Nc1sc2c(c1-c1ccco1)CCNC2 | . | -20.2% | . | . | .
COc1ccc(-c2ccc3ncnc(NCCc4cnc[nH]4)c3c2)cc1OC | . | 2.6% | . | . | .
O=C(Nc1nc2ccccc2[nH]1)c1ccc(OC(F)F)cc1 | 0.3% | -9.9% | -13.4 | -0.1% | -9.8%
O=[N+]([O-])c1ccc(N2CCCCCC2)c2nonc12 | ? | ? | -5.4 | -3.5% | 2.0%
CCOC(=O)C1Nc2ccc(C(=O)O)cc2C2C=CCC12 (stereo unspecified) | 0.9% | ? | -22.1 | -26.8% | ?
CN(C)c1cccc(S(=O)(=O)N2CCCN(S(=O)(=O)c3ccc4c(c3)OCCO4)CC2)c1 | . | 18.9% | . | . | .
CC(C)Oc1ccc(C(=O)Nc2nc3ccccc3[nH]2)cc1 | -0.6% | -2.4% | -56.0* | -3.5% | ?
CCOC(=O)N1CCC(N(C(=O)Nc2ccc(Cl)c(Cl)c2)C(C)CC)CC1 (stereo unspecified) | 3.2% | 3.1% | -2.9 | 23.9µM* | -10.3%[11.5 µM]
O=C1C=C(N2CCOCC2)c2ccccc2C1=O | 2.5% | -21.7% | -74.8* | -4.3% | -21.8%
CO[C@@H]1[C@@H](O[C@@H]2O[C@H](C)[C@@H](O[C@H]3C[C@@](C)(O)[C@@H](O)[C@H](C)O3)[C@H](N(C)C)[C@H]2O)[C@@H](CC=O)C[C@@H](C)[C@@H](O[C@@H]2CC[C@H](N(C)C)[C@@H](C)O2)/C=C/C=C/C[C@@H](C)OC(=O)C[C@H]1OC(C)=O | . | . | -2.0 | . | .
Cc1cc(C)n2ncc(C(=O)NCC(C)C)c2n1 | . | -0.9% | . | . | .
O=C(Nc1ccc(N2CCCCC2)cc1)c1ccccn1 | -1.0% | -4.2% | -65.3* | -15.8% | ?
O=C(O)c1cc(-c2ccc(/C=c3\sc4nc5ccc(Br)cc5n4c3=O)o2)ccc1Cl | -1.5% | . | . | 0.849µM* | .
Nc1ccc2nc(-c3ccccc3)sc2c1 | . | 3.9% | -54.9* | . | ?
O=C(Nc1nc2ccccc2[nH]1)c1ccc(F)cc1 | 1.9% | -1.1% | -27.6 | -10.2% | -4.2%
Cc1cc(/C=C2\C(=O)NC(=O)N(c3ccccc3F)C2=O)c(C)n1-c1cc(C(=O)O)cc(C(=O)O)c1 | -1.0% | . | -25.2 | -24.3% | 11.2µM*
O=C(c1ccccc1)N1CCN(c2nc(-c3ccc(Br)cc3)cs2)CC1 | . | 12.7% | . | . | .
COc1ccc(-c2cc3nc(CCl)[nH]c(=O)c3s2)cc1 | 1.1% | 14.2% | -50.3* | -21.4% | -17.4%
CCOC(=O)C1CCN(c2ncc(-c3ccc4c(c3)OCCCO4)s2)CC1 | . | -2.1% | . | . | .
CCOc1cccc(CNn2cnnc2)c1OCc1ccccc1Cl | 4.9% | -5.7% | 10.6 | 3.7% | -1.3%
SMILES | USP2a inh | Pin1 inh | PI4K2A inh | Tb PFK inh | PGK inhibitor
Cc1ccc(N2C(=O)NC(=O)/C(=C/c3cnn(-c4ccc(C)cc4)c3)C2=O)cc1 | 0.7% | 9.2% | -4.2 | 1.4% | i
O=C1C(=O)c2cccnc2-c2ncccc21 | . | . | -73.8* | . | .
COC1=C(Br)C(=O)c2ncccc2C1=O | . | . | -55.1* | . | ?
O=C1c2cccnc2-c2ncccc21 | 0.6% | 1.2% | 2.9 | -4.7% | -3.2%
Cc1ccsc1C(=O)Nc1ccc(C(=O)O)cc1 | 4.0% | 6.2% | -74.0* | -1.1% | -22.3%
Nc1c(N2CCOCC2)cc(Cl)c2nonc12 | 2.4% | -2.0% | -61.7* | -16.5% | i
CCCC(=O)OCCNc1cc(Sc2nc3ccccc3[nH]2)c2nonc2c1[N+](=O)[O-] | 3.8% | 32.5% | 3.3 | 21.3µM* | -9.9%
O=c1nccc(N/N=C/c2ccccc2O)[nH]1 | -0.5% | ? | -52.9* | -22.7% | -28.6%
CCCCCC(=O)Nc1cc(S(=O)(=O)O)cc2cc(S(=O)(=O)O)cc(O)c12 | . | ? | -59.1* | . | 1.12µM*
CC(C)C(OC(=O)CNC(=O)c1ccccc1)C(=O)Nc1cc(C(F)(F)F)ccc1Cl (stereo unspecified) | . | 0.6% | . | . | .
CCOC(=O)c1ccc2c(c1)C1C=CCC1C(C(=O)O)N2 (stereo unspecified) | -0.2% | . | . | 19µM* | .
Cc1cc(=O)oc2c(C)c(OCC(=O)N3CCN(c4cccc(Cl)c4)CC3)ccc12 | 1.3% | -0.9% | -1.1 | 21.3µM* | i
Cc1cc(=O)oc2c(C)c(OCC(=O)N3CCN(c4ccccc4)CC3)ccc12 | -2.0% | -3.9% | 9.7 | -2.4% | -7.0%
N#C/C(=C\c1ccc(O)c(O)c1)C(=O)c1ccc(O)c(O)c1 | -0.3% | 48.0% | -10.6 | ? | 1.12µM*
C=C(C)C(=O)OCC(O)CO (stereo unspecified) | . | . | 5.0 | . | .
COc1cccc(/C=N/Nc2ccnc(=O)[nH]2)c1O | -1.8% | 5.6% | ? | -9.5% | -17.6%
N/C(=N\N=C/c1ccc(-c2ccc(O)c(C(=O)O)c2)o1)N[N+](=O)[O-] | -0.9% | ? | -12.2 | 0.9% | 10µM*
Cc1ccccc1C(=O)Nc1ccc(C(=O)N2CCCC(N(C)C)c3ccccc32)cc1 (stereo unspecified) | . | . | -1.6 | . | .
Cc1cc(/C=C2\C(=O)NC(=O)N(c3ccc(F)cc3)C2=O)c(C)n1-c1cccc(C(=O)O)c1 | 1.5% | 25.3% | -7.9 | 28.1% | 10.6%
O=C(Nc1nc2ccccc2[nH]1)c1ccccc1F | 3.8% | -1.4% | -79.9* | ? | 8.91µM*
COc1cccc(C2c3c(ncn(-c4cccc(C#N)c4)c3=N)Oc3ccc4ccccc4c32)c1 (stereo unspecified) | . | 19.4% | . | . | .
Nc1nc(Nc2ccccc2)nc2ccccc12 | 0.5% | 3.7% | ? | -7.8% | ?
Cc1nonc1C(=O)N/N=C/c1ccncc1 | 4.4% | -0.4% | -4.4 | -0.4% | -11.2%
O=C(CBr)Nc1ccc(Cl)cc1C(=O)c1ccccc1F | . | . | -2.0 | . | .
O=C(O)c1ccc2nc(-c3cc4cccc(O)c4oc3=O)[nH]c2c1 | -1.5% | . | -53.6* | ? | .
